High-throughput results from PubChem BioAssay.
Most compounds without a hit are left out; they make up all but 12% or so of the library.
Sm TGR block: inhibitors of Schistosoma mansoni thioredoxin glutathione reductase; purified TGR, DTNB reduction, TNB absorbance 405 nm; Potency, µM (doses to about 114 µM), most hits filed as inhibitors; actives 3% (n = 360,000); AID 485364; note: nearly all actives have a fitted effect of over 60% in size
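Kinetic colorimetric format: TGR-catalysed, NADPH-driven DTNB reduction monitored via TNB absorbance. Enzyme dispensed at 20 nM; compound exposure 15 min at room temperature before reaction start.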
SARS PLP yeast: SARS-CoV PLP inhibition in yeast; Potency, µM (titrated, usually from 32.9 µM), most hits filed as activators; S. cerevisiae expressing SARS-CoV PLpro, growth rescue; AID 485353; actives 0.19% (n = 330,000); calls by dose curve; note: nearly all actives have a fitted effect of over 55% in size
Pf growth 96h: P. falciparum growth inhibition at 96 hour, primary screen for plastid delayed-death inhibitors. Potency, µM (highest dose often 28.7 µM), most hits filed as inhibitors. AID 504834. actives 6.9% (n = 320,000). P. falciparum luciferase reporter growth, 96 h
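Infected RBCs, 2% Hct / 0.05% parasitemia final; luciferase-reporter P. falciparum; cpd 96 h, 37 C, 5% CO2; luciferase detection reagent; luminescence.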
Pf growth 48h: inhibits P. falciparum growth in the first generation, 48 h; P. falciparum luciferase growth in erythrocytes, 48 h; Potency, µM (top dose mostly 28.7 µM), most hits filed as inhibitors; actives 5.9% (n = 310,000)
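Growth was read as firefly luciferase luminescence after a 48 h, 37 C, 5% CO2 exposure of compounds to reporter-bearing P. falciparum cultures (0.1% parasitemia, 2% hematocrit final) in Albumax-supplemented RPMI 1640.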
A number is an active result. Unless noted, calls come from the whole dose curve; as a rule, active = well fitted curve in the direction sought with a large enough effect; inconclusive = small, poorly fitted or top-dose-only effect, or another doubt; inactive = no such curve, though single readings can be large; an effect the other way counts as inactive or inconclusive.

How did COc1cc(OC)cc(N2C(=O)CC(N3CCC(C(=O)N4CCCCC4)CC3)C2=O)c1 (configuration not stated) do in these assays?
Sm TGR block: inconclusive; SARS PLP yeast: inactive; Pf growth 96h: 14.7µM; Pf growth 48h: inactive

What do the screens show for `CC(NS(=O)(=O)c1ccc2c(c1)c(=O)n(C)c(=O)n2C)C(=O)NC1CCCCC1` (configuration not stated)?
Sm TGR block: inactive; SARS PLP yeast: inactive; Pf growth 96h: inconclusive; Pf growth 48h: inactive

Results for Cc1ccc(C)c(S(=O)(=O)NNC(=O)c2sc(NS(=O)(=O)c3ccccc3)nc2C)c1 ?
Sm TGR block: inactive; SARS PLP yeast: inactive; Pf growth 96h: inactive; Pf growth 48h: inactive

What do the screens show for `Cc1cccc(NC(=O)CCc2ccc(C)o2)c1`?
Sm TGR block: 35.5µM; SARS PLP yeast: inactive; Pf growth 96h: inconclusive; Pf growth 48h: inactive

How did CC1Sc2ccc(S(=O)(=O)CCC(=O)N(C)Cc3ccccc3)cc2NC1=O (configuration not stated) do in these assays?
Sm TGR block: inactive; SARS PLP yeast: inactive; Pf growth 96h: inactive; Pf growth 48h: inactive

What do the screens show for `COc1ccc(C(CNC(=O)COc2cc(C)c(Cl)c(C)c2)N2CCCCC2)cc1` (configuration not stated)?
Sm TGR block: inactive; Pf growth 96h: inactive; Pf growth 48h: inconclusive

What do the screens show for `Cc1ccccc1CN1CCCNC1=O`?
Sm TGR block: inconclusive; SARS PLP yeast: inactive

What do the screens show for `O=C(Nc1nc2ccccc2s1)c1cnccn1`?
Sm TGR block: inactive; SARS PLP yeast: inactive; Pf growth 96h: inactive

How did CCOc1ccc2nc(N(CCN(C)C)C(=O)c3ccc4c(c3)CCCC4)sc2c1 do in these assays?
Sm TGR block: inactive; SARS PLP yeast: inactive; Pf growth 96h: inconclusive; Pf growth 48h: inactive

Results for C[C@]12c3[nH]c4ccccc4c3CCN1C(=O)C(CC(=O)NCCCn1ccnc1)C[C@@H]2C(=O)N1CCCCC1 (some centres not stated) ?
SARS PLP yeast: inactive

Results for CCOC(=O)CSc1nc2cc(C(=O)NCc3ccco3)ccc2c(=O)n1-c1ccc(F)cc1 ?
Sm TGR block: inactive; SARS PLP yeast: inactive; Pf growth 96h: inconclusive; Pf growth 48h: inactive

What do the screens show for `COc1ccccc1CC(=O)Nc1ccc2[nH]ncc2c1`?
Sm TGR block: inactive; SARS PLP yeast: inactive; Pf growth 96h: inactive; Pf growth 48h: 10µM

What do the screens show for `CC(C)n1c(SCC(=O)NCc2ccco2)nnc1C1CC1`?
Sm TGR block: 17.8µM; SARS PLP yeast: inactive; Pf growth 96h: inconclusive; Pf growth 48h: inactive

How did Cn1c(SCC(=O)NCc2ccco2)nnc1C1CC1 do in these assays?
SARS PLP yeast: inactive

What do the screens show for `O=C(O)CC(c1ccccc1)N1C(=O)c2cccc([N+](=O)[O-])c2C1=O` (configuration not stated)?
Sm TGR block: inactive; SARS PLP yeast: inconclusive; Pf growth 96h: inactive; Pf growth 48h: inactive

How did COc1ccc(-n2nc(C(=O)NCC(=O)NCCC3=CCCCC3)c3ccccc3c2=O)cc1OC do in these assays?
Sm TGR block: inactive; SARS PLP yeast: inactive; Pf growth 96h: 9.3µM; Pf growth 48h: inconclusive

What do the screens show for `Cc1cccc(CCNC(=O)CC2C(=O)NCCN2Cc2ccccc2C)n1` (configuration not stated)?
Sm TGR block: inconclusive; SARS PLP yeast: inactive; Pf growth 96h: 12µM; Pf growth 48h: inactive

How did CC[C@@]1(c2cccc(C)c2)C(=O)N(C(=O)OC)N1C(=O)OC do in these assays?
Sm TGR block: 1.58µM; SARS PLP yeast: inactive; Pf growth 96h: inactive; Pf growth 48h: inactive

How did Cc1ccc(C)c(N2CCN(c3ccc4cc(S(=O)(=O)N5CCCCC5)ccc4n3)CC2)c1 do in these assays?
Sm TGR block: inactive; SARS PLP yeast: inactive; Pf growth 96h: 9.3µM; Pf growth 48h: inactive

How did CCOCCCn1c(=NC(=O)c2ccc(OC)c(OC)c2)c(C#N)cc2c(=O)n3cccc(C)c3nc21 do in these assays?
Sm TGR block: inactive; SARS PLP yeast: inactive; Pf growth 48h: 2.33µM

How did Cc1ccc(-c2csc(N(C)C(=O)c3c(C)nn(-c4ccccc4)c3Cl)n2)cc1 do in these assays?
Sm TGR block: inactive; SARS PLP yeast: inactive; Pf growth 96h: inconclusive; Pf growth 48h: 12µM

Results for CCOC(=O)c1cc2c(=O)n3cccc(C)c3nc2n(CCOC)c1=NC(C)=O ?
Sm TGR block: inactive; SARS PLP yeast: inactive; Pf growth 96h: 6.57µM; Pf growth 48h: inconclusive

How did Clc1ccc(/C=C/c2nc3ccccc3[nH]2)cc1 do in these assays?
Sm TGR block: 25µM; SARS PLP yeast: inactive; Pf growth 96h: inactive; Pf growth 48h: inactive

What do the screens show for `CCCCCCn1c(=O)c(C(=O)Nc2cnccn2)c(O)c2ccccc21`?
Sm TGR block: inactive; SARS PLP yeast: inactive; Pf growth 96h: inconclusive; Pf growth 48h: 2.6µM

Results for O=C(CCNC(=O)c1ccc([N+](=O)[O-])cc1)Nc1cccc(S(=O)(=O)N2CCOCC2)c1 ?
Sm TGR block: inactive; SARS PLP yeast: inactive; Pf growth 96h: inconclusive; Pf growth 48h: inactive

How did O=C(NCCc1ccccc1)c1ccc(Cl)cc1[N+](=O)[O-] do in these assays?
Sm TGR block: inactive; SARS PLP yeast: inactive; Pf growth 96h: inactive; Pf growth 48h: inactive

Results for O=C1c2ccccc2NC(c2ccc(-c3cccs3)o2)N1O (configuration not stated) ?
Sm TGR block: 32µM; SARS PLP yeast: inactive; Pf growth 96h: inactive; Pf growth 48h: inactive

Results for COc1ccc(CCNC(=O)c2ccc(Cl)c(S(=O)(=O)N(C)c3ccccc3)c2)cc1 ?
Sm TGR block: inactive; SARS PLP yeast: inactive; Pf growth 96h: 10.4µM; Pf growth 48h: inconclusive

How did Cc1ccc2c(c1)C(=O)C(=O)N2Cc1ccc(Cl)cc1 do in these assays?
SARS PLP yeast: inactive

What do the screens show for `O=C(NCc1ccco1)C(=O)c1c[nH]c2ccccc12`?
Sm TGR block: inactive; SARS PLP yeast: inactive; Pf growth 96h: inactive; Pf growth 48h: inactive

Results for O=C(CCC1CCCN(C(=O)CCN2CCCCC2=O)C1)NCc1ccccc1F (configuration not stated) ?
Sm TGR block: inactive; SARS PLP yeast: inactive; Pf growth 96h: inactive; Pf growth 48h: inactive

How did Cc1cc(NC(=O)c2cc(S(=O)(=O)N3CCCCC3)ccc2C)no1 do in these assays?
SARS PLP yeast: inactive

How did COc1ccc(N2CCN(C(=O)CNC(=O)c3nn(-c4ccc(OC)cc4)c(=O)c4ccccc34)CC2)cc1 do in these assays?
Sm TGR block: inactive; SARS PLP yeast: inactive; Pf growth 96h: 15µM; Pf growth 48h: inactive

How did Cc1ccc(NC(=O)CCn2nc(C)cc2C)c(C)c1 do in these assays?
Sm TGR block: inactive; SARS PLP yeast: inconclusive; Pf growth 96h: 12µM; Pf growth 48h: inactive

Results for CCCCN(CC)CCCNC(=O)c1ccc2c(c1)NC(=O)CN2C ?
Sm TGR block: 22.4µM

How did CCN(CC)C(=O)CNC(=O)c1nn(-c2ccc(OC)c(Cl)c2)c(=O)c2ccccc12 do in these assays?
Sm TGR block: inactive; SARS PLP yeast: inactive; Pf growth 96h: inactive; Pf growth 48h: 4.15µM

Results for COC(=O)C1=C(C)N(Cc2ccccc2)C(=NCCc2cccnc2)N[C@H]1c1ccc(Br)cc1 ?
Sm TGR block: inactive; SARS PLP yeast: inactive; Pf growth 96h: inactive; Pf growth 48h: 7.38µM
